# Shown is part of a subset that was picked to be rich in the strongest signals.
# B1: HML-Native (Hypnea musciformis), P84871 (protein)
# chain: QKFCTLDIAPVCCQIVIGGGMYTAGNACMCEGFVSGVGRCENPKECPCTREAQIPSCCSSRWGLVSVTGKCACDCLGGTVAFPEPCPSPY
# Legend:
# Assay in all cases: glycan array binding signal (z-score within array); higher = stronger binding
# Conditions in all cases: glycan notation: IUPAC condensed, linker removed
# [1] = biological target: Fuc(a1-2)Gal(b1-3)[Fuc(a1-4)]GlcNAc(b1-3)[Fuc(a1-3)[Gal(b1-4)]GlcNAc(b1-6)]Gal(b1-4)Glc
# How it was run: (§1)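 Glycan array data were curated from 3228 arrays in the Consortium for Functional Glycomics database and kept only where the protein sequence was available. Glycan names were converted to IUPAC-condensed notation, and columns mapping to the same glycan were averaged. The binding signal is a within-array Z-score, averaged across arrays of the same protein sequence at different concentrations or buffers and across linkers. Negative Z-scores can be read as non-binding.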
# [2] = biological target: Fuc(a1-2)Gal(b1-4)[Fuc(a1-3)]GlcNAc(b1-2)[Fuc(a1-2)Gal(b1-4)[Fuc(a1-3)]GlcNAc(b1-4)]Man(a1-3)[Fuc(a1-2)Gal(b1-4)[Fuc(a1-3)]GlcNAc(b1-2)Man(a1-6)]Man(b1-4)GlcNAc(b1-4)GlcNAc
# How it was run: as §1
# [3] = biological target: Fuc(a1-2)[Gal(a1-3)]Gal(b1-3)GlcNAc
# How it was run: as §1
# [4] = biological target: Fuc(a1-2)[Gal(a1-3)]Gal(b1-4)[Fuc(a1-3)]Glc
# How it was run: as §1
# [5] = biological target: Fuc(a1-2)[GalNAc(a1-3)]Gal(b1-3)GlcNAc(b1-2)Man(a1-3)[Fuc(a1-2)[GalNAc(a1-3)]Gal(b1-3)GlcNAc(b1-2)Man(a1-6)]Man(b1-4)GlcNAc(b1-4)GlcNAc
# How it was run: as §1
# [6] = biological target: Fuc(a1-2)[GalNAc(a1-3)]Gal(b1-4)GlcNAc(b1-3)GalNAc
# How it was run: as §1
# [7] = biological target: Fuc(a1-2)[GalNAc(a1-4)]Gal(b1-4)GlcNAc
# How it was run: as §1
# [8] = biological target: Gal(b1-3)GalNAc(b1-4)[Neu5Ac(a2-3)]Gal(b1-4)Glc
# How it was run: as §1
# [9] = biological target: Gal(b1-3)GlcNAc(b1-2)Man(a1-3)[Gal(b1-3)GlcNAc(b1-2)Man(a1-6)]Man(b1-4)GlcNAc(b1-4)[Fuc(a1-6)]GlcNAc
# How it was run: as §1
# [10] = biological target: Gal(b1-3)GlcNAc(b1-2)Man(a1-3)[GlcNAc(b1-4)][Gal(b1-3)GlcNAc(b1-2)Man(a1-6)]Man(b1-4)GlcNAc(b1-4)GlcNAc
# How it was run: as §1
# Gal(b1-4)Glc6S = biological target: Gal(b1-4)Glc6S
# How it was run: as §1
# [11] = biological target: Gal(b1-4)GlcNAc(b1-2)Man(a1-3)[Gal(b1-4)GlcNAc(b1-2)Man(a1-6)]Man(b1-4)GlcNAc(b1-4)[Fuc(a1-6)]GlcNAc
# How it was run: as §1
# [12] = biological target: Gal(b1-4)GlcNAc(b1-2)Man(a1-3)[Gal(b1-4)GlcNAc(b1-2)Man(a1-6)][Gal(b1-4)GlcNAc(b1-4)]Man(b1-4)GlcNAc(b1-4)[Fuc(a1-6)]GlcNAc
# How it was run: as §1
# [13] = biological target: Gal(b1-4)GlcNAc(b1-3)Gal(b1-3)GalNAc
# How it was run: as §1
# [14] = biological target: Gal(b1-4)GlcNAc(b1-3)Gal(b1-4)GlcNAc(b1-2)Man(a1-3)[Gal(b1-4)GlcNAc(b1-3)Gal(b1-4)GlcNAc(b1-2)Man(a1-6)]Man(b1-4)GlcNAc(b1-4)[Fuc(a1-6)]GlcNAc
# How it was run: as §1
# [15] = biological target: Gal(b1-4)GlcNAc(b1-3)Gal(b1-4)GlcNAc(b1-3)Gal(b1-4)GlcNAc(b1-2)Man(a1-3)[Gal(b1-4)GlcNAc(b1-3)Gal(b1-4)GlcNAc(b1-3)Gal(b1-4)GlcNAc(b1-2)Man(a1-6)]Man(b1-4)GlcNAc(b1-4)[Fuc(a1-6)]GlcNAc
# How it was run: as §1
# [16] = biological target: Gal(b1-4)GlcNAc(b1-3)Gal(b1-4)GlcNAc(b1-3)Gal(b1-4)GlcNAc(b1-3)Gal(b1-4)GlcNAc(b1-2)Man(a1-3)[Gal(b1-4)GlcNAc(b1-3)Gal(b1-4)GlcNAc(b1-3)Gal(b1-4)GlcNAc(b1-3)Gal(b1-4)GlcNAc(b1-2)Man(a1-6)]Man(b1-4)GlcNAc(b1-4)[Fuc(a1-6)]GlcNAc
# How it was run: as §1
# [17] = biological target: Gal(b1-4)GlcNAc(b1-3)Gal(b1-4)GlcNAc(b1-3)Gal(b1-4)GlcNAc(b1-3)Gal(b1-4)GlcNAc(b1-3)Gal(b1-4)GlcNAc(b1-2)Man(a1-3)[Gal(b1-4)GlcNAc(b1-3)Gal(b1-4)GlcNAc(b1-3)Gal(b1-4)GlcNAc(b1-3)Gal(b1-4)GlcNAc(b1-3)Gal(b1-4)GlcNAc(b1-2)Man(a1-6)]Man(b1-4)GlcNAc(b1-4)[Fuc(a1-6)]GlcNAc
# How it was run: as §1
# [18] = biological target: Gal(b1-4)GlcNAc(b1-3)Gal(b1-4)GlcNAc(b1-6)[Gal(b1-3)]GalNAc
# How it was run: as §1
# Gal3S(b1-4)GlcNAc = biological target: Gal3S(b1-4)GlcNAc
# How it was run: as §1
# Gal6S(b1-3)GlcNAc6S = biological target: Gal6S(b1-3)GlcNAc6S
# How it was run: as §1
# [19] = biological target: GalNAc(b1-3)Gal(a1-6)Gal(b1-4)Glc
# How it was run: as §1
# GalNAc(b1-4)Gal(b1-4)Glc = biological target: GalNAc(b1-4)Gal(b1-4)Glc
# How it was run: as §1
# GalNAc(b1-6)GalNAc = biological target: GalNAc(b1-6)GalNAc
# How it was run: as §1
# GlcA(b1-6)Gal = biological target: GlcA(b1-6)Gal
# How it was run: as §1
# [20] = biological target: GlcNAc(a1-4)Gal(b1-4)GlcNAc(b1-3)Gal(b1-4)[Fuc(a1-3)]GlcNAc(b1-3)Gal(b1-4)[Fuc(a1-3)]GlcNAc
# How it was run: as §1
# [21] = biological target: GlcNAc(b1-2)[GlcNAc(b1-4)]Man(a1-3)[GlcNAc(b1-2)Man(a1-6)]Man(b1-4)GlcNAc(b1-4)GlcNAc
# How it was run: as §1
# [22] = biological target: GlcNAc(b1-2)[GlcNAc(b1-6)]Man(a1-6)[GlcNAc(b1-2)Man(a1-3)]Man(b1-4)GlcNAc(b1-4)[Fuc(a1-6)]GlcNAc
# How it was run: as §1
# GlcNAc(b1-3)Fuc = biological target: GlcNAc(b1-3)Fuc
# How it was run: as §1
# GlcNAc(b1-3)Gal(b1-4)Glc = biological target: GlcNAc(b1-3)Gal(b1-4)Glc
# How it was run: as §1
# [23] = biological target: GlcNAc(b1-3)Gal(b1-4)GlcNAc(b1-2)Man(a1-3)[GlcNAc(b1-3)Gal(b1-4)GlcNAc(b1-2)Man(a1-6)]Man(b1-4)GlcNAc(b1-4)[Fuc(a1-6)]GlcNAc
# How it was run: as §1
# [24] = biological target: GlcNAc(b1-3)Gal(b1-4)GlcNAc(b1-3)Gal(b1-4)GlcNAc(b1-2)Man(a1-3)[GlcNAc(b1-3)Gal(b1-4)GlcNAc(b1-3)Gal(b1-4)GlcNAc(b1-2)Man(a1-6)]Man(b1-4)GlcNAc(b1-4)[Fuc(a1-6)]GlcNAc
# How it was run: as §1
# [25] = biological target: GlcNAc(b1-3)Gal(b1-4)GlcNAc(b1-3)Gal(b1-4)GlcNAc(b1-3)Gal(b1-4)GlcNAc(b1-2)Man(a1-3)[GlcNAc(b1-3)Gal(b1-4)GlcNAc(b1-3)Gal(b1-4)GlcNAc(b1-3)Gal(b1-4)GlcNAc(b1-2)Man(a1-6)]Man(b1-4)GlcNAc(b1-4)[Fuc(a1-6)]GlcNAc
# How it was run: as §1
# [26] = biological target: GlcNAc(b1-3)Gal(b1-4)GlcNAc(b1-3)Gal(b1-4)GlcNAc(b1-3)Gal(b1-4)GlcNAc(b1-2)[GlcNAc(b1-3)Gal(b1-4)GlcNAc(b1-3)Gal(b1-4)GlcNAc(b1-3)Gal(b1-4)GlcNAc(b1-6)]Man(a1-6)[GlcNAc(b1-3)Gal(b1-4)GlcNAc(b1-3)Gal(b1-4)GlcNAc(b1-3)Gal(b1-4)GlcNAc(b1-2)Man(a1-3)]Man(b1-4)GlcNAc(b1-4)[Fuc(a1-6)]GlcNAc
# How it was run: as §1
# [27] = biological target: GlcNAc(b1-3)Gal(b1-4)GlcNAc(b1-6)[Gal(b1-3)]GalNAc
# How it was run: as §1
# [28] = biological target: GlcNAc(b1-4)GlcNAc(b1-4)GlcNAc(b1-4)GlcNAc(b1-4)GlcNAc(b1-4)GlcNAc
# How it was run: as §1
# [29] = biological target: GlcNAc(b1-4)[GlcNAc(b1-6)]GalNAc
# How it was run: as §1
# [30] = biological target: Man(a1-2)Man(a1-2)Man(a1-6)[Man(a1-3)]Man
# How it was run: as §1
# [31] = biological target: Man(a1-3)[Man(a1-6)]Man(b1-4)GlcNAc(b1-4)[Fuc(a1-6)]GlcNAc
# How it was run: as §1
# Man(a1-6)Man = biological target: Man(a1-6)Man
# How it was run: as §1
# [32] = biological target: Neu5Ac(a2-3)Gal(b1-3)GlcNAc(b1-3)Gal(b1-3)GlcNAc
# How it was run: as §1
# Neu5Ac(a2-3)GalNAc = biological target: Neu5Ac(a2-3)GalNAc
# How it was run: as §1
# [33] = biological target: Neu5Ac(a2-6)Gal(b1-4)GlcNAc(b1-2)Man(a1-3)Man(b1-4)GlcNAc(b1-4)GlcNAc
# How it was run: as §1
# [34] = biological target: Neu5Ac(a2-6)Gal(b1-4)GlcNAc(b1-2)Man(a1-3)[Man(a1-6)]Man(b1-4)GlcNAc(b1-4)GlcNAc
# How it was run: as §1
# [35] = biological target: Neu5Ac(a2-6)Gal(b1-4)GlcNAc(b1-2)Man(a1-3)[Neu5Ac(a2-6)Gal(b1-4)GlcNAc(b1-2)Man(a1-6)]Man(b1-4)GlcNAc(b1-4)[Fuc(a1-6)]GlcNAc
# How it was run: as §1
# [36] = biological target: Neu5Ac(a2-6)Gal(b1-4)GlcNAc(b1-3)Gal(b1-4)GlcNAc(b1-6)[Gal(b1-3)]GalNAc
# How it was run: as §1
binder,measurement,setting,value
B1,glycan array binding signal (z-score),[1],-0.188
same,glycan array binding signal (z-score),[2],-0.059
same,glycan array binding signal (z-score),[3],-0.211
same,glycan array binding signal (z-score),[4],-0.283
same,glycan array binding signal (z-score),[5],-0.093
same,glycan array binding signal (z-score),[6],-0.302
same,glycan array binding signal (z-score),[7],-0.162
same,glycan array binding signal (z-score),[8],-0.318
same,glycan array binding signal (z-score),[9],5.16
same,glycan array binding signal (z-score),[10],-0.276
same,glycan array binding signal (z-score),Gal(b1-4)Glc6S,-0.313
same,glycan array binding signal (z-score),[11],5.65
same,glycan array binding signal (z-score),[12],1.48
same,glycan array binding signal (z-score),[13],-0.238
same,glycan array binding signal (z-score),[14],5.52
same,glycan array binding signal (z-score),[15],4.93
same,glycan array binding signal (z-score),[16],4.9
same,glycan array binding signal (z-score),[17],4.8
same,glycan array binding signal (z-score),[18],-0.192
same,glycan array binding signal (z-score),Gal3S(b1-4)GlcNAc,-0.233
same,glycan array binding signal (z-score),Gal6S(b1-3)GlcNAc6S,-0.323
same,glycan array binding signal (z-score),[19],-0.345
same,glycan array binding signal (z-score),GalNAc(b1-4)Gal(b1-4)Glc,-0.252
same,glycan array binding signal (z-score),GalNAc(b1-6)GalNAc,-0.284
same,glycan array binding signal (z-score),GlcA(b1-6)Gal,-0.241
same,glycan array binding signal (z-score),[20],0.641
same,glycan array binding signal (z-score),[21],-0.307
same,glycan array binding signal (z-score),[22],4.99
same,glycan array binding signal (z-score),GlcNAc(b1-3)Fuc,-0.11
same,glycan array binding signal (z-score),GlcNAc(b1-3)Gal(b1-4)Glc,-0.205
same,glycan array binding signal (z-score),[23],5.62
same,glycan array binding signal (z-score),[24],5.5
same,glycan array binding signal (z-score),[25],5.16
same,glycan array binding signal (z-score),[26],1.38
same,glycan array binding signal (z-score),[27],-0.272
same,glycan array binding signal (z-score),[28],-0.197
same,glycan array binding signal (z-score),[29],-0.239
same,glycan array binding signal (z-score),[30],-0.005
same,glycan array binding signal (z-score),[31],5.72
same,glycan array binding signal (z-score),Man(a1-6)Man,-0.3
same,glycan array binding signal (z-score),[32],-0.295
same,glycan array binding signal (z-score),Neu5Ac(a2-3)GalNAc,-0.258
same,glycan array binding signal (z-score),[33],-0.157
same,glycan array binding signal (z-score),[34],-0.166
same,glycan array binding signal (z-score),[35],5.65
same,glycan array binding signal (z-score),[36],-0.205
